L major viab: inhibitors of Leishmania major promastigote growth | Leishmania major promastigotes, resazurin fluorescence viability | inhibition, % at 10 µM | 200,000 compounds, 9% hits | AID 1063; in the data active means inhibition above about 50%;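 further: promastigotes grown with compound for 44 hours at 28 °C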
INS promoter inh: TRM-6 insulin promoter activity inhibition | TRM-6 cells (human fetal islet line), insulin promoter-eGFP reporter, imaging; reporter expression induced with tamoxifen | inhibition, % at 2 µM | 130,000 compounds, 0.9% hits | AID 1273;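 active means inhibition above the mean plus 3 SD, with well images judged a real hit on visual review, cut at about 60% in these data, passing the limit was not always enough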
ROMK primary: modulates human ROMK potassium channel activity; 130,000 compounds, 2% hits; Tet-inducible ROMK, thallium flux fluorescence; actives lie on both sides; P48048; B-score at 10 µM;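 active means signal ratio slope over the read window, or its plate-corrected B-score, at least 3 SD from the plate mean, either direction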;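 further: B-score of the F/F0 ratio slope over 7 to 12 s after thallium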
Target sequence (P48048 whole entry, looked up): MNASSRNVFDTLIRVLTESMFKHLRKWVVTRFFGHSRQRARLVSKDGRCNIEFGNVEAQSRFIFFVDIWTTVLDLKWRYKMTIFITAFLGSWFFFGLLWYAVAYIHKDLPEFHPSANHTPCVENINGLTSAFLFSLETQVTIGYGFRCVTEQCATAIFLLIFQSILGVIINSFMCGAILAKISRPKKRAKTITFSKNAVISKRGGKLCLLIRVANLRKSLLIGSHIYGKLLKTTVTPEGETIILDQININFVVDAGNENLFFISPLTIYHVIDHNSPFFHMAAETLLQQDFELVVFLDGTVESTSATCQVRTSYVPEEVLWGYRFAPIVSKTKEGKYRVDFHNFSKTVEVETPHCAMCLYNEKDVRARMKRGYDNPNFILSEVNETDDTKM
Cl transport mod: modulators of human KCC2 chloride dependent transport. 190,000 compounds, 2.2% hits. AID 1456. B-score of Tl+ flux slope (higher = more flux/activation; lower = inhibition) at 10 µM. KCC2 cells, thallium flux FluoZin-2 fluorescence;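 active means thallium flux slope and its plate-corrected score both differing from the plate sample mean at a set confidence after two filtering rounds, in either direction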;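 further: slope of fluorescence scaled to starting intensity during 10 to 20 s after thallium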
WT yeast gro inh: growth inhibition of WT yeast, mitochondrial fusion screen; mitochondrial fusion phenotypic screen, WT strain; inhibition, % at 10 µM; 190,000 compounds, 2.1% hits; in the data active means inhibition above about 58%; tested in S. cerevisiae
Insulin prom up: MIN6 insulin promoter up-regulation; MIN6 insulin promoter-GFP reporter, high-content imaging; hits give high values; z-score at 5 µM; 190,000 compounds, 0.3% hits; AID 1625;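 active means z-score above 3 at 5 µM with at least 500 cells counted in the well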
Each line names hits and unclear results; the compound was inactive in the other large screens. Compounds with a hit are over-represented: about 12% of the library has one in this group of screens.

c1ccc(-c2ccc(-c3nc(-c4ccccn4)no3)cc2)cc1	WT yeast gro inh 77.9 (no result: Cl transport mod, Insulin prom up)
O=S(=O)(c1cccs1)N1CN(Cc2ccc(Cl)cc2)c2nc3ccccc3nc21	none (no result: ROMK primary, Cl transport mod, Insulin prom up)
O=S(=O)(c1ccc(NC(=S)NCCC(c2ccccc2)c2ccccc2)cc1)N1CCOCC1	L major viab 60
COc1ccc2[nH]c3c(N4CCC(O)(c5cccc(C(F)(F)F)c5)CC4)ncnc3c2c1	L major viab 100 (no result: ROMK primary)
CCN1/C(=C\C(=S)Nc2ccccc2)Sc2ccccc21	WT yeast gro inh 69.2 (no result: INS promoter inh, Insulin prom up)
COc1ccccc1CCNC(=O)c1nc(-c2cccs2)no1	none
Cc1ccccc1N=C/C=C1\N(C)c2ccccc2C1(C)C	L major viab 97
C=CCNC(=S)Nc1ccc(F)cc1F	none
COc1ccc(Br)c(C(=O)NC(C)(C)CO)c1	none (no result: L major viab, INS promoter inh, ROMK primary, WT yeast gro inh)
CN1CCN(C(=O)CSc2nc(-c3ccco3)cc(C(F)(F)F)n2)CC1	none (no result: INS promoter inh)
O=C(COC(=O)/C(=C/c1cccs1)c1cccs1)NC(c1ccccc1)c1ccccc1	L major viab 97
O=C(Cn1cnc2ccccc2c1=O)N1CCN(c2ccc(F)cc2)CC1	none (no result: INS promoter inh)
C/C(Cl)=C\Cn1c(Nc2ccc(C)cc2)nc2c1c(=O)n(C)c(=O)n2C	none
c1ccc2sc(NN=C3CCCCCC3)nc2c1	L major viab 63 (no result: INS promoter inh)
CCN(CC)C(=O)c1ccc(COc2ccccc2Br)o1	L major viab 88 (no result: INS promoter inh, Cl transport mod)
Cc1ccc(C(C)C)c(OCC(=O)Nn2c(=O)[nH]c3ccccc3c2=O)c1	L major viab 59 (no result: ROMK primary)
COc1ccccc1-n1c(SCC(=O)NC2CCS(=O)(=O)C2)nc2cc([N+](=O)[O-])ccc21 (stereo not drawn)	none (no result: ROMK primary)
CCOc1cc2[nH]c(=O)n(CCCC(=O)N(C)Cc3ccccc3)c(=O)c2cc1OCC	none (no result: INS promoter inh)
CC(=O)COc1cc(C)cc2oc(=O)cc(-c3ccccc3)c12	none (no result: INS promoter inh)
COc1ccc(OC)c(-c2cc(C(=O)Nc3c(C)nn(Cc4ccccc4)c3C)no2)c1	WT yeast gro inh 60 (no result: Cl transport mod)
O=C(Nc1ccc(C(F)(F)F)cc1)c1cc(S(=O)(=O)NCC2COc3ccccc3O2)ccc1F (stereo not drawn)	WT yeast gro inh 82
COc1ccc(C(=O)N2CCN(C3CCN(Cc4ccccc4)CC3)CC2)cc1OC	none
Cc1ccc2[nH]c(=O)c(CN(CCCN3CCOCC3)Cc3nnnn3C3CCCC3)cc2c1	none (no result: INS promoter inh)
CCOc1ncccc1C(=O)Nc1ccc(OC)c(S(=O)(=O)N2CCCCC2)c1	none (no result: INS promoter inh)
CNC(=S)NCc1ccc2[nH]c3c(c2c1)CCCC3	none
O=C(O)c1ccc2nnn(O)c2c1	none (no result: L major viab, INS promoter inh, ROMK primary, WT yeast gro inh)
CC(C)NC(=O)CN(C(=O)CCC(=O)Nc1ccccn1)c1ccc(F)c(Cl)c1	none (no result: INS promoter inh, ROMK primary)
c1ccc(Cn2c(CNc3nc4ccccc4n3CCN3CCCCC3)nc3ccccc32)cc1	L major viab 99.7, WT yeast gro inh 63.8 (no result: INS promoter inh, ROMK primary)
Cc1nc(NC(=O)/C=C/c2ccc(C(C)(C)C)cc2)sc1C(=O)N(C)C	L major viab 60.8
COc1ccc(CCNC(=O)C2CC(=O)N(c3ccc(C(C)(C)C)cc3)C2)cc1OC (stereo not drawn)	none (no result: INS promoter inh)
O=[N+]([O-])c1cccc(-c2nnc(-c3ccccc3)o2)c1	none (no result: INS promoter inh)
Cc1ccc(S(=O)(=O)N2CCC(C(=O)NCCc3ccccn3)CC2)cc1	none
CCN1CCCC1CNC(=O)c1csc2c1CCCC2 (stereo not drawn)	none (no result: INS promoter inh)
CCC(C)(C)NC(=O)CN(C(=O)CCC(=O)Nc1ccccn1)c1ccc(F)c(Cl)c1	L major viab 90.2
OCCN1CCN(CCOc2ccccc2-c2ccccc2)CC1	none (no result: INS promoter inh)
CNCC/C=C1/c2ccccc2CSc2ccccc21	L major viab 90.3, ROMK primary -4.86 (no result: Insulin prom up)
O=C(Nc1ccccc1C(=O)O)c1cccc(NC(=O)c2ccc(Br)o2)c1	Cl transport mod -3.2
O=C1c2ccccc2C(=O)c2cc(S(=O)(=O)Nc3ccccc3)ccc21	WT yeast gro inh 72.0 (no result: Insulin prom up)
C/C(=N\N=C(/N)SC1CC(=O)N(c2ccc(Cl)cc2)C1=O)c1cccs1 (stereo not drawn)	WT yeast gro inh 60 (no result: ROMK primary)
C=CCO/N=C(/C)c1c(O)c(CC)c(-c2ccccc2)n(-c2ccccc2)c1=O	L major viab 51.0 (no result: Insulin prom up)
CC(C)OC(=O)CC(=O)CSc1nc2c(c(-c3cccs3)c1C#N)CCC2	none (no result: INS promoter inh, ROMK primary)
CC1CCN(c2c([N+](=O)[O-])nn(-c3ccc4c(c3)OCCO4)[n+]2[O-])CC1	none (no result: INS promoter inh, Cl transport mod)
C=CCN=c1scc(-c2ccc3c(c2)NC(=O)CO3)n1/N=C(\C)c1ccccn1	L major viab 57
Clc1ccc(Nc2nc(-c3ccncc3)cs2)cc1	none (no result: ROMK primary, WT yeast gro inh, Insulin prom up)
CC(C)Oc1ccc(CNC2CCOC(C)(C)C2)cc1 (stereo not drawn)	L major viab 86 (no result: INS promoter inh, ROMK primary)
O=C(CN1CCN(c2ccccc2F)CC1)NC(=O)NCc1ccccc1	none
COc1cc(/C=C2\C(C)=C(C#N)c3nc(N)c(C#N)c(C)c32)ccc1OCC(=O)O	none (no result: L major viab, INS promoter inh, WT yeast gro inh)
O=[N+]([O-])c1cc(/C=N\O)ccc1Oc1ccc(F)cc1	none
COc1ccccc1NC(=S)NNC(=O)c1cc(C)nn1C	none (no result: ROMK primary)
N#Cc1c(N)c(C(=O)c2ccccc2)n2c1CCCC2	none (no result: Cl transport mod, Insulin prom up)
CC(C)CNC(=O)NC(=O)COC(=O)c1cccc(NS(=O)(=O)c2ccc(F)c(F)c2)c1	none (no result: ROMK primary)
Cc1ccc2oc(-c3cccc(NC(=S)NC(=O)c4cccs4)c3)nc2c1	Cl transport mod 7.75 (no result: INS promoter inh, ROMK primary)
COc1cc(C(=O)NCCOc2cc(C)cc(C)c2)c(Br)c(OC)c1OC	none (no result: INS promoter inh, ROMK primary)
OCCCN=c1cc(-c2ccccc2)oc2ccc(Cl)cc12	L major viab 100 (no result: Cl transport mod, Insulin prom up)
CCn1c(/C=C/c2c[nH]c3ccccc23)nc2ccccc2c1=O	none (no result: INS promoter inh, ROMK primary)
COc1ccc(CCN2CCC(Nc3nc4ccccc4n3Cc3ccc(F)cc3)CC2)cc1	L major viab 100 (no result: ROMK primary, Insulin prom up)
CCC(=Nc1ccccc1)C1=C(O)CCCC1=O	none (no result: L major viab, INS promoter inh, ROMK primary, WT yeast gro inh)
CCN(CC)CC#CCC(C)(c1ccccc1)c1ccccc1	L major viab 94
Cc1ccc2c(C)nc(/N=C(\N)NC(=O)N3c4ccccc4Sc4ccccc43)nc2c1	INS promoter inh 80
CN1CCc2c(OCC(=O)N3CCCc4ccccc43)cccc2C1=O	none
O=C(Nc1nc(-c2ccc3c(c2)Cc2ccccc2-3)cs1)c1ccccc1	none
CCC(C)c1ccccc1NC(=O)c1cccnc1 (stereo not drawn)	none (no result: INS promoter inh, ROMK primary)
